Assay [1] in a line: Primary qHTS for inhibitors of nuclear receptor binding SET domain protein 2 (NSD2) in an isogenic RCH-ACV NSD2 p.E1099K mutant (9B) (AID 1645876).
Assay [2] is described as follows: Primary qHTS for inhibitors of nuclear receptor binding SET domain protein 2 (NSD2) in an RCH-ACV wild type WT cells (2C) (AID 1645877). Background: In qHTS, concentration-response curves come from the screen itself.

SMILES strings stand for the structures. Records with an inconclusive call do not appear. A number with no mark means an inactive call. The source made the active and inactive calls. Calls come from the whole dose curve; as a rule, active = well fitted curve in the direction sought with a large enough effect; inconclusive = small, poorly fitted or top-dose-only effect, or another doubt; inactive = no such curve, though single readings can be large; an effect the other way counts as inactive or inconclusive.
% is set by controls: 0 for no effect and ±100 for the full control effect; potency is the fitted concentration of half-maximal effect.
Note: nearly all actives have a fitted effect of over 70% in size.

Turning to `CC(C)(O)C1CCC(C)(C2CCC3(C)C4CCC5C(C)(C(=O)OC6OC(CO)C(O)C(O)C6O)C(O)CC(O)C56CC46CCC23C)O1` (configuration not stated), the Potency entry in assay [1] and in assay [2] was “inactive” throughout.

With `C=C1C[C@]23C[C@H]1[C@@H](O)C[C@H]2[C@@]12C=C[C@H](O)[C@@](C)(C(=O)O1)[C@H]2[C@@H]3C(=O)O`, the Potency result in assay [1] and in assay [2] was “inactive” each time.

In the case of `C/C1=C\CC[C@]2(C)O[C@@H]2[C@H](O)[C@H](C(C)C)[C@H](OC(=O)/C=C/c2ccccc2)C1`, the Potency result in assay [1] and in assay [2] was “inactive” in each case.

Take `C=C1CN(Cc2ccc(C(=O)Nc3ccccc3N)cc2)C(=O)c2ccccc21`: the Potency in assay [1] and in assay [2] was 230 nM (active) each time.

On to `C[C@@H]1O[C@@H](O[C@H]2[C@H](OC(=O)[C@]34CCC(C)(C)C[C@H]3C3=CCC5[C@@]6(C)CC[C@H](O[C@@H]7O[C@H](C(=O)O)[C@@H](O)[C@H](O)[C@H]7O[C@@H]7O[C@H](CO)[C@H](O)[C@H](O)[C@H]7O)[C@@](C)(C=O)C6CC[C@@]5(C)[C@]3(C)C[C@H]4O)O[C@H](C)[C@H](O[C@@H]3O[C@H](C)[C@H](O)[C@H](O)[C@H]3O)[C@@H]2O)[C@H](O)[C@H](O)[C@H]1O[C@@H]1OC[C@@H](O)[C@H](O[C@@H]2O[C@H](CO)[C@@H](O)[C@H](O)[C@H]2O)[C@H]1O` (some centres not stated), for which the activity change, negative = viability loss in assay [1] was -94% [at 4.96 µM]. Moreover, the activity change, negative = cell killing in assay [2] was -94% [at 4.96 µM].

With `COc1ccc(/C=C/C(=O)O[C@@H]2[C@@H](O)[C@@H](O)[C@H](O[C@@H]3C=C(CO)[C@H]4[C@H](O[C@@H]5O[C@H](CO)[C@@H](O)[C@H](O)[C@H]5O)OC=C[C@H]43)O[C@H]2C)cc1O`, the Potency entry in assay [1] and in assay [2] was “inactive” in each case.

These data come from PubChem BioAssay (NCATS).
